Results reported in PubChem BioAssay (NCATS).
Records with an inconclusive call do not appear. Active and inactive are the calls of the source. Calls follow the shape of the dose curve; as a rule, active = well fitted curve in the direction sought with a large enough effect; inconclusive = small, poorly fitted or top-dose-only effect, or another doubt; inactive = no such curve, though single readings can be large; an effect the other way counts as inactive or inconclusive.

Legend:
[1] = tested on: KB-3-1; test: Cytotoxic Profiling of Annotated Libraries Using Quantitative High-Throughput Screening (AID 1296008); details: Five cell lines viability, CellTiter-Glo ATP luminescence, 48-72 h; max response: hits give low values; also: nearly all actives have a fitted effect of over 60% in size
In short: (§1)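 Cytotoxicity was measured as CellTiter-Glo ATP luminescence, read after 10 min at room temperature. Compound treatment of the cells lasted 48 or 72 hr at 37 degrees Celsius in a qHTS format.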

[2] = tested on: NIH3T3; test: as above; details: Five cell lines viability, CellTiter-Glo ATP luminescence, 48-72 h; max response: hits give low values
In short: as §1

[3] = tested on: HEK293T; test: qHTS assay to identify novel small-molecules to repurpose for Merkel cell carcinoma treatment (AID 1296009); details: MCC and control cell lines, CellTiter-Glo viability, 72 h; at 44.8 µM (top of the series) unless noted; also: nearly all actives have a fitted effect of over 60% in size
In short: (§2)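 72 hr, 37 degree celsius; NPC 8-pt / MIPE 11-pt dose response; compound pinned in DMSO; CellTiter-Glo, 10 min RT, luminescence; normalized to no-cell and DMSO controls.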

[4] = tested on: MCC-13; test: as above; details: MCC and control cell lines, CellTiter-Glo viability, 72 h; series mostly up to 46 µM
In short: as §2

[5] = tested on: MCC-26; test: as above; details: MCC and control cell lines, CellTiter-Glo viability, 72 h; series mostly up to 46 µM
In short: as §2

[6] = tested on: MKL-1; test: as above; details: MCC and control cell lines, CellTiter-Glo viability, 72 h; series mostly up to 46 µM
In short: as §2

[7] = tested on: MKL-2; test: as above; details: MCC and control cell lines, CellTiter-Glo viability, 72 h; series mostly up to 46 µM
In short: as §2

[8] = tested on: UISO; test: as above; details: MCC and control cell lines, CellTiter-Glo viability, 72 h; series mostly up to 46 µM
In short: as §2

[9] = tested on: WaGa; test: as above; details: MCC and control cell lines, CellTiter-Glo viability, 72 h; series mostly up to 46 µM
In short: as §2

[10] = tested on: C33A; test: Primary qHTS to identify gynecologic anti-cancer compounds using libraries of approved drugs and bioactive compounds (AID 1345084); details: Gynecologic cancer cell panel viability, ATPlite luminescence, 48 h; series mostly up to 57.5 µM; also: nearly all actives have a fitted effect of over 55% in size
In short: (§3)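 Cells, 1,000 per well, were allowed to settle for 16 h at 37 C before compound addition. Five concentrations were tested for 48 h, and viability was read by ATPlite luminescence after 15 min at room temperature.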

[11] = tested on: CASKI; test: as above; details: Gynecologic cancer cell panel viability, ATPlite luminescence, 48 h; series mostly up to 57.5 µM
In short: as §3

[12] = tested on: Es-2; test: as above; details: Gynecologic cancer cell panel viability, ATPlite luminescence, 48 h; series mostly up to 57.5 µM
In short: as §3

[13] = tested on: HeLa; test: as above; details: Gynecologic cancer cell panel viability, ATPlite luminescence, 48 h; series mostly up to 57.5 µM
In short: as §3

[14] = tested on: Hek293T; test: as above; details: Gynecologic cancer cell panel viability, ATPlite luminescence, 48 h, control line for the selectivity index; series mostly up to 57.5 µM
In short: as §3

[15] = tested on: JEG-3; test: as above; details: Gynecologic cancer cell panel viability, ATPlite luminescence, 48 h; series mostly up to 57.5 µM
In short: as §3

[16] = tested on: OV90; test: as above; details: Gynecologic cancer cell panel viability, ATPlite luminescence, 48 h; series mostly up to 57.5 µM
In short: as §3

[17] = tested on: PA-1; test: as above; details: Gynecologic cancer cell panel viability, ATPlite luminescence, 48 h; series mostly up to 57.5 µM
In short: as §3

[18] = tested on: CAOV3; test: as above; details: Gynecologic cancer cell panel viability, ATPlite luminescence, 48 h; series mostly up to 57.5 µM
In short: as §3
% is scaled to controls: 0 for no effect and ±100 for the full control effect.

CC1(C)OC[C@@H]2O[C@@]3(C(=O)O)OC(C)(C)O[C@H]3[C@@H]2O1
inactive: max response [1] -15.5% | max response [2] -5.58% | outcome [3] | Potency [4] | Potency [5] | Potency [6] | Potency [7] | Potency [8] | Potency [9] | Potency [10] | Potency [11] | Potency [12] | Potency [13] | Potency [14] | Potency [15] | Potency [16] | Potency [17]

Cc1cc2c(OCC(CNC(C)(C)C)OC(=O)c3ccccc3)cccc2[nH]1 (stereo not drawn)
inactive: max response [1] -8.32% | max response [2] 2.07% | outcome [3] | Potency [4] | Potency [5] | Potency [6] | Potency [7] | Potency [8] | Potency [10] | Potency [18] | Potency [11] | Potency [12] | Potency [13] | Potency [14] | Potency [15] | Potency [16] | Potency [17]

CC(=O)Oc1ccc(C)cc1
inactive: max response [1] 5.93% | max response [2] 2.4% | Potency [4] | Potency [5] | Potency [6] | Potency [7] | Potency [8] | Potency [9] | Potency [10] | Potency [18] | Potency [11] | Potency [12] | Potency [13] | Potency [14] | Potency [15] | Potency [16] | Potency [17]

Cc1ncc(CO)c(C=O)c1O
inactive: max response [1] 3.7% | max response [2] -38.1% | Potency [4] | Potency [5] | Potency [6] | Potency [7] | Potency [8] | Potency [9] | Potency [10] | Potency [18] | Potency [11] | Potency [12] | Potency [13] | Potency [14] | Potency [15] | Potency [16] | Potency [17]

Clc1cccc(C(c2ccc3nc[nH]c3c2)n2ccnc2)c1 (stereo not drawn)
inactive: max response [1] 11.8% | max response [2] -0.487% | Potency [4] | Potency [5] | Potency [6] | Potency [7] | Potency [8] | Potency [9] | Potency [10] | Potency [18] | Potency [11] | Potency [12] | Potency [13] | Potency [14] | Potency [15] | Potency [16] | Potency [17]

COc1cc(C(=S)N2CCOCC2)ccc1O
inactive: max response [1] 12.3% | max response [2] -6.82% | Potency [4] | Potency [5] | Potency [6] | Potency [7] | Potency [8] | Potency [9] | Potency [10] | Potency [18] | Potency [11] | Potency [12] | Potency [13] | Potency [14] | Potency [15] | Potency [16] | Potency [17]

Nc1ccc(S(=O)(=O)NCc2ccccc2)cc1
inactive: max response [1] -2.49% | max response [2] -0.659% | Potency [4] | Potency [5] | Potency [6] | Potency [7] | Potency [8] | Potency [9] | Potency [10] | Potency [18] | Potency [11] | Potency [12] | Potency [13] | Potency [14] | Potency [15] | Potency [16] | Potency [17]

CC(=O)NO
inactive: max response [1] 15.6% | max response [2] 2.47% | Potency [4] | Potency [5] | Potency [6] | Potency [7] | Potency [8] | Potency [9] | Potency [10] | Potency [18] | Potency [11] | Potency [12] | Potency [13] | Potency [14] | Potency [15] | Potency [16] | Potency [17]

CCN1CCCC(OC(=O)C(c2ccccc2)c2ccccc2)C1 (stereo not drawn)
inactive: max response [1] -9.59% | max response [2] 2.04% | Potency [4] | Potency [5] | Potency [6] | Potency [7] | Potency [8] | Potency [9] | Potency [10] | Potency [18] | Potency [11] | Potency [12] | Potency [13] | Potency [14] | Potency [15] | Potency [16] | Potency [17]

NS(=O)(=O)c1cc2c(cc1Cl)NC(CC1CCCC1)NS2(=O)=O (stereo not drawn)
inactive: max response [1] 7.67% | max response [2] 2.98% | Potency [4] | Potency [5] | Potency [6] | Potency [7] | Potency [8] | Potency [9] | Potency [10] | Potency [18] | Potency [11] | Potency [12] | Potency [13] | Potency [14] | Potency [15] | Potency [16] | Potency [17]

CC(C)(C)NC[C@H](O)COc1cccc2c1CCCC2=O
inactive: max response [1] -2.09% | max response [2] -0.923% | Potency [4] | Potency [5] | Potency [6] | Potency [7] | Potency [8] | Potency [9] | Potency [10] | Potency [18] | Potency [11] | Potency [12] | Potency [13] | Potency [14] | Potency [15] | Potency [16] | Potency [17]

COc1ccc(S(=O)(=O)N2c3ccc(Cl)cc3[C@@](O)(c3ccccc3Cl)[C@H]2C(=O)N2CCC[C@@H]2C(N)=O)cc1OC
inactive: max response [1] -5.62% | max response [2] 1.04% | Potency [4] | Potency [5] | Potency [6] | Potency [7] | Potency [8] | Potency [9] | Potency [10] | Potency [18] | Potency [11] | Potency [12] | Potency [13] | Potency [14] | Potency [15] | Potency [16] | Potency [17]

O=C(O)c1ccc(S(=O)(=O)N(Cl)Cl)cc1
inactive: max response [1] -9.69% | max response [2] -3.94% | Potency [4] | Potency [5] | Potency [6] | Potency [7] | Potency [8] | Potency [9] | Potency [10] | Potency [18] | Potency [11] | Potency [12] | Potency [13] | Potency [14] | Potency [15] | Potency [16] | Potency [17]

COP(=O)(OC)OC(c1ccc(Cl)cc1)P(=O)(OC)OC (stereo not drawn)
inactive: max response [1] 0.95% | max response [2] -38.8% | Potency [4] | Potency [5] | Potency [6] | Potency [7] | Potency [8] | Potency [9] | Potency [10] | Potency [18] | Potency [11] | Potency [12] | Potency [13] | Potency [14] | Potency [15] | Potency [16] | Potency [17]
